Several values for one entry are separate records, joined by “and”; a condition that tells them apart may be missing. Equal entries are not always repeated. Out of some 16,000 compounds screened, about 2,600 (16%) were called active. Inconclusive results (about 20%) are left out. Only a sample is shown. A number with no mark means an inactive call. Calls follow the shape of the dose curve; as a rule, active = well fitted curve in the direction sought with a large enough effect; inconclusive = small, poorly fitted or top-dose-only effect, or effect the other way; inactive = no such curve, though single readings can be large or run the other way.
What follows are compounds tested against Cytochrome P450 2D6 (Homo sapiens) (UniProt P10635) (assay: Cytochrome panel assay with activity outcomes). Details: recombinant CYP, pro-luciferin dealkylation, luminescence, p450-cyp2d6; series mostly up to 57.1 µM; activity, negative = inhibition: at the top concentration.
% is scaled to controls: 0 for no effect and ±100 for the full control effect.

Sequence of Cytochrome P450 2D6 (Homo sapiens) (P10635 whole entry, looked up): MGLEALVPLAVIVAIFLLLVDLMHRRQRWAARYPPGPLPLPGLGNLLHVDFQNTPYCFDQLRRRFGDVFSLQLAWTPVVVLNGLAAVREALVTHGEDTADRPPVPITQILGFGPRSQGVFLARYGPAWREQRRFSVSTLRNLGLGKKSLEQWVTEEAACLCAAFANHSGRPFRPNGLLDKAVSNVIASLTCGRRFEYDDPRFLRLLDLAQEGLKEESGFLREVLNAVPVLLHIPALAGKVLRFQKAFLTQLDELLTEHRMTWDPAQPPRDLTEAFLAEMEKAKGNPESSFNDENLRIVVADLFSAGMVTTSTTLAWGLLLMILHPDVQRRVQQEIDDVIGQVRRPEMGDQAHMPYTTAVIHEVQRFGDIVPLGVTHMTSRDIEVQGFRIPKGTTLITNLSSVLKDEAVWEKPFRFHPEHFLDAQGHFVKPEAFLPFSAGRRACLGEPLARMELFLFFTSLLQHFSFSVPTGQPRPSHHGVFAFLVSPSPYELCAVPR

| SMILES | AC50 | activity, negative = inhibition |
| --- | --- | --- |
| CN(C)CC/C=C1\c2ccccc2Sc2ccc(Cl)cc21 | 2.51 µM (active) | – |
| CN(CCc1ccccn1)c1ccc2c(c1)Cc1ccccc1-2 | 3.16 µM (active) | – |
| C/C(CC(=O)NCc1ccco1)=N\NC(=O)Cc1ccccc1 | – | 0.914% |
| CSc1cccc(NC(=O)OC2CCCCCCCCCCC2)c1 | – | 10.7% [at 11.4 µM] |
| Cc1cc(N)n(-c2ccc3ccccc3c2)n1 | – | -17.4% |
| O=S(=O)(N/N=C\c1ccc2c(c1)OCO2)c1ccc(Cl)cc1 | 7.94 µM (active) | – |
| COc1cc(/C=C2\SC(=S)N(Nc3ccccc3)C2=O)cc(OC)c1OC | – | -10.3% |
| CNc1ccnc(-c2ccccc2OC)n1 | 5.01 µM (active) | – |
| CCOc1cc(NC(=O)c2ccccc2[N+](=O)[O-])c(OCC)cc1NC(=O)CC(C)C | – | 16.4% |
| Cc1ccc(-n2ccc(=O)c(-c3ccnc(SCc4cccc(Cl)c4)n3)n2)cc1 | – | -22.4% |
| COc1ccccc1-c1cncnc1NCCc1cnc[nH]1 | 10 µM (active) | – |
| CCc1sc(N(C(=O)Cc2ccccc2)c2cccc(F)c2)nc1-c1ccc(C)cc1 | – | 3.54% |
| CS(=O)(=O)N1CCC2(CC1)CN(C(=O)Nc1cccc(C#N)c1)C2 | – | -5.12% |
| COc1ccc(COC(=O)N/N=C2/C[C@@H](O)[C@@H](O)[C@@H]3[C@@H]4C(=O)N([C@@H](C)c5ccccc5)C(=O)[C@H]4CC[C@@H]23)cc1 | – | -8.23% [at 11.4 µM] |
| COCCNc1ncnc2ccc(-c3ccccc3CN(C)C)cc12 | 15.8 µM (active) | – |
| Cc1ccccc1-c1nccc(NCc2cccs2)n1 | 2.51 µM (active) | – |
| COc1cccc(Nc2ncc3ncc(=O)n(C4CC4)c3n2)c1 | – | -7.19% |
| CC1(C)CCCN(C(=O)c2coc(=O)c(Br)c2)C1 | – | -10.2% |
| Cc1ccc(C(C(=O)NCc2ccco2)N(C(=O)CNC(=O)c2cccs2)c2ccc(C)cc2C)cc1 (stereo not drawn) | – | 21.5% |
| CCC(CC)C(=O)Nc1cccc(/C(C)=N/NC(=O)c2c(Br)cnn2C)c1 | – | -6.99% |
| COc1cccc2cc3c(=O)oc4ccccc4c3nc12 | – | 1.36% |
| O=C(O)Cc1cc(I)c(Oc2ccc(O)c(I)c2)c(I)c1 | – | 0.86% [at 25.6 µM] |
| COc1ccc(CN(CCN(C)C)c2ccccn2)cc1 | 501 nM (active) and 126 nM (active) and 100 nM (active) | – |

| SMILES | AC50 | activity, negative = inhibition |
| --- | --- | --- |
| c1ccc(-n2ncc3c2ncn2cnnc32)cc1 | – | -5.51% |
| CCCCCCCC/C=C\CCCCCCCC(=O)NCc1ccc(O)c(OC)c1 | 3.16 µM (active) | – |
| Cc1ccc(N[C@H](c2ccccc2)c2ccc3cccnc3c2O)cc1 | – | -11.8% [at 11.4 µM] |
| OC[C@@H]1O[C@@H](n2cnc3c(NC4CCCCC4)ncnc32)[C@@H](O)[C@H]1O | – | -1.5% |
| C(/C=C\c1ccccc1)=Nc1ccc2c(c1)Cc1ccccc1-2 | – | -10.4% [at 11.4 µM] |
| CCOc1cc(C)ccc1OCc1nnc(SCC(=O)c2cccc([N+](=O)[O-])c2)n1CC | – | 5.77% |
| COc1cccc(NC(=O)Cc2c(C(=O)O)[nH]c3ccccc23)c1 | – | 28.7% |
| CC(C)NC(=O)c1ccccc1NC(=O)/C=C/c1ccc([N+](=O)[O-])cc1 | – | 2.09% |
| COc1ccc(F)cc1S(=O)(=O)NC(Cc1ccccc1)C(N)=O (stereo not drawn) | – | -23% |
| COc1ccc(OC)c2[nH]c(=O)c(CCNC(=O)COc3ccccc3)cc12 | – | -8.87% |
| COC(=O)[C@@]1(Cc2ccccc2)[C@H]2c3cc(C(=O)N(C)C)n(Cc4c(CO)[nH]cc(C)c4=O)c3C[C@H]2CN1C(=O)c1ccccc1 | 12.6 µM (active) | – |
| CC1=CC(=O)N(c2cccc(C(F)(F)F)c2)C1c1ccc(Cl)cc1 (stereo not drawn) | 2.51 µM (active) | – |
| COc1ccc(CNc2ccnc(-c3ccc(C(=O)N(C)C)cc3)n2)c(OC)c1 | – | -5.55% |
| CN(C)c1ccc(/C=N\NC(=O)c2cnc3ccccc3c2)cc1 | – | 5.04% [at 11.4 µM] |
| CCCCCOc1ccc(C(=O)NCC2(c3ccccc3)CCOCC2)cc1 | 17.8 µM (active) | – |
| Cc1cc(CNC(=O)[C@@H]2C[C@H]2[C@@H](NP(=O)(c2ccccc2)c2ccccc2)c2ccccc2)nn1C | – | 4.62% |
| CC(C)(C)N(NC(=O)Nc1ccc(Cl)c(Cl)c1)C(=O)c1ccccc1 | 28.2 µM (active) | – |
| COC(=O)c1sccc1NC(=O)c1cc(-c2cc(C)ccc2C)nc2ccccc12 | – | 19.6% |
| CCC(C)(C)n1nnnc1C(C(C)C)N(CCCO)Cc1cc2cc(C)ccc2[nH]c1=O (stereo not drawn) | – | -18.4% |
| CCc1ccc(C(=O)CN(C#N)c2nc(C)cc(C)n2)cc1 | 6.31 µM (active) | – |
| Cc1ccc(S(=O)(=O)N=Nc2c(O)[nH]c3cc(O)c(C(=O)O)cc23)cc1 | – | 6.63% [at 11.4 µM] |
| O=S(=O)(c1ccccc1)N1CCC2(CC1)CN(Cc1nccs1)C2 | – | 1.8% |
| CCC(C)NS(=O)(=O)c1ccc(OCC(=O)Nc2ccc3c(c2)OCCO3)cc1 (stereo not drawn) | – | -22.9% |

| SMILES | AC50 | activity, negative = inhibition |
| --- | --- | --- |
| CCOc1ccc(-c2nnc3ccc(SCC(=O)NCc4ccco4)nn23)cc1 | – | -3.12% |
| Cn1cccc1C(=O)N1CCC2(CCN(C(=O)Nc3ccccc3)CC2)CC1 | – | 4.24% |
| O=C(Cc1ccccc1)N/N=C/c1ccccc1OCc1ccc(Cl)cc1 | – | -27.7% |
| Cc1ncc2c(c1O)COP(=O)(O)OC2 | 1 µM (active) | – |
| CC1(C)CC(=O)C2=C(C1)N(c1ccc(F)cc1)C(N)=C(C#N)C2c1cccs1 (stereo not drawn) | – | -3.42% |
| CCOC(=O)CSCC(NC(=O)OC(C)(C)C)C(=O)OCC (stereo not drawn) | – | -9.04% |
| CCc1ccc(-c2cc(C(=O)NCc3ccco3)c3ccccc3n2)s1 | – | -21.5% |
| Cc1ccc(-n2c(-c3cc(C)n(C)n3)n[nH]c2=S)cc1 | – | -8.75% |
| FC(F)(F)c1cc(CN2CC3(CCNCC3)C2)cc(C(F)(F)F)c1 | – | -16.5% |
| O=C(COc1ccccc1Cl)Nc1cc(Cl)ccc1Oc1ccccc1 | – | -7.9% |
| O=c1c2ccccc2c(-c2ccc(Br)cc2)nn1Cc1ccccc1 | – | -19.5% |
| CN(C)c1ncc2nc(-c3cc(F)cc(F)c3)c(=O)n(CCC#N)c2n1 | – | 0.117% |
| COc1ccc(-c2csc(NC(=O)Cn3nc(C)cc3C)n2)cc1 | – | -0.175% |
| COCCCN=CC1=C(O)CC(C)(C)CC1=O | – | 2.61% |
| CC(=O)Nc1c(C)nn(-c2ccc(C)c(C)c2)c1C | – | -12.7% |
| COc1cccc([C@@H]2Oc3ccc(Br)cc3C(=O)[C@H]2O)c1 | 3.16 µM (active) | – |
| CCOc1ccc(OCC)c(-c2c(=O)n(OCc3ccc(C(C)(C)C)cc3)c3ccccc3[n+]2[O-])c1 | – | -0.869% |
| CNC(=O)c1c(I)c(C(=O)NCC(=O)Nc2c(I)c(C(=O)O)c(I)c(C(=O)NCCO)c2I)c(I)c(N(C)C(C)=O)c1I | – | -4.4% [at 25.6 µM] |
| CCOC(=O)N1CCC(NC(=O)CS(=O)(=O)Cc2nc(-c3cccc(OC)c3)oc2C)CC1 | – | -3.13% |
| Cc1ccc(-n2[nH]c(=O)c3cccnc32)cc1 | – | 17% |
| COC(=O)c1cccc(NC(=O)/C=C/c2cccc([N+](=O)[O-])c2)c1 | – | -0.318% |
| CN1CCN(CCCBr)CC1 | – | 3.38% [at 11.4 µM] |

Reference: PubChem BioAssay AID1851 (National Center for Advancing Translational Sciences (NCATS), 2009)
